VACV Venus inh: inhibitors of vaccinia virus (Venus reporter) | actives 0.46% (n = 330,000) | Potency, µM (top dose mostly 36.5 µM), for the others: at the highest dose activity change, negative = inhibition, actives largely listed as inhibitors | Vaccinia virus Venus reporter expression, fluorescence; calls by dose curve; tested in A549 cells; note: potency is the fitted concentration of half-maximal effect; nearly all actives have a fitted effect of over 30% in size
Vaccinia mCherry: vaccinia inhibition (mCherry reporter); Potency, µM (top dose mostly 36.5 µM), without a hit: at the highest dose activity change, negative = inhibition, usual class: inhibitors; Vaccinia virus mCherry reporter infection, fluorescence; actives 0.63% (n = 310,000); calls by dose curve; tested in A549 cells; note: potency is the fitted concentration of half-maximal effect; nearly all actives have a fitted effect of over 35% in size
FMDV antiviral: foot and mouth disease virus antiviral activity. FMDV antiviral cell-based qHTS. Potency, µM (titrated, usually from 57.9 µM), for the others: at the highest dose activity change, negative = inhibition, hits mostly inhibitors. actives 1.2% (n = 410,000); calls by dose curve; tested in HEK293T cells; note: read-out not given here; potency is the fitted concentration of half-maximal effect; nearly all actives have a fitted effect of over 45% in size
HCV inh: blocks hepatitis C virus. AID 651820. Potency, µM (titrated, usually from 41.8 µM), for the others: top-dose activity change, negative = inhibition, most hits filed as inhibitors. Huh7.5.1 HCVcc-Cre infection, luciferase reporter, 44 h. actives 3.4% (n = 340,000); active = well fitted inhibition curve with a large enough effect; inconclusive = small, poorly fitted or top-dose-only effect, or another doubt; inactive = no such curve, though single readings can be large or run the other way; note: potency is the fitted concentration of half-maximal effect
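A cell-based infection assay in which seeded cells (1,000 per well) receive test compound after 4 h, are inoculated with HCVcc-Cre at approximately 0.5 moi, and are incubated 44 h before luminescence detection.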
HCMV inh: inhibitors of human cytomegalovirus | HFF cells, HCMV-luciferase reporter, 72 h; stronger effect = lower value | actives 4.5% (n = 410,000) | AID 1259415 | activity change, negative = inhibition, % at 57.5 µM; in the data active = activity change below about -60%; inconclusive = no clear call, values can overlap the other calls; inactive = above about -39%
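HFF cells seeded 16 h at 37C, treated with compounds, infected with luciferase-reporter HCMV at MOI 1 PFU/cell; luciferase read at 72 h post infection, normalized to buffer-only and Salinomycin controls.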
* marks the source's active call; other numbers are inactive results; ! = not confirmed by another sample; [ ] = another dose, or the depositor's remark. In the library only some 7.3% were active in any assay of this set; here they are far more common. % is set by controls: 0 for no effect and ±100 for the full control effect.

Results for COCCN(C(=O)COC(=O)/C=C/c1ccc(SC)cc1)c1c(N)n(Cc2ccccc2)c(=O)[nH]c1=O ?
VACV Venus inh: -7%; Vaccinia mCherry: -17%; FMDV antiviral: -6%; HCV inh: -20%; HCMV inh: -8

How did O=C(NCCc1ccc(Cl)cc1)c1ccc(Nc2nc3ccccc3n3nnnc23)cc1 do in these assays?
VACV Venus inh: -29%; Vaccinia mCherry: inconclusive; FMDV antiviral: inconclusive; HCMV inh: -11

Results for O=C(O)CSc1nc2c(c(C(F)(F)F)n1)CCc1ccccc1-2 ?
VACV Venus inh: -12%; Vaccinia mCherry: -11%; FMDV antiviral: -9%; HCV inh: -9%; HCMV inh: -22

How did Cc1ccc(S(=O)(=O)N2CCC(=O)N(C(COCc3cccc(C(F)(F)F)c3)Cc3ccccc3)CC2)cc1 (configuration not stated) do in these assays?
VACV Venus inh: -25%; Vaccinia mCherry: inconclusive; FMDV antiviral: -13%; HCV inh: 10µM*; HCMV inh: 1

What do the screens show for `CCOc1cccc2sc(=NC(=O)CCS(=O)(=O)c3ccccc3)n(CC)c12`?
FMDV antiviral: inconclusive; HCV inh: 11µM*; HCMV inh: inconclusive

Results for COc1ccc2nc(NC(=O)c3nc(S(=O)(=O)Cc4ccccc4)ncc3Cl)sc2c1 ?
VACV Venus inh: -15%; Vaccinia mCherry: -20%; FMDV antiviral: 25µM*; HCMV inh: -101*

What do the screens show for `Cc1ccc(CN2CCN(C3CCN(C(=O)c4ccc(C)cc4)CC3)C(=O)C2=O)cc1`?
VACV Venus inh: -4%; Vaccinia mCherry: -1%; FMDV antiviral: 11%; HCMV inh: 11

Results for COc1ccc(CCNC(=O)c2cc(-c3ccccc3)c(N3CCOCC3)s2)c(OC)c1OC ?
FMDV antiviral: -25%; HCV inh: 10µM*; HCMV inh: -30

Results for CC(C)(C)c1ccc(C(=O)N/N=C/c2cccc(Cl)c2)cc1 ?
FMDV antiviral: 31%; HCV inh: 7.1µM*; HCMV inh: -38

How did COc1ccc(NC(=O)c2nc(S(=O)(=O)Cc3cccc(C)c3)ncc2Cl)c(OC)c1 do in these assays?
FMDV antiviral: 3.2µM*; HCV inh: inconclusive; HCMV inh: -79*

How did COc1ccc(CN2CCCC(C(=O)c3cccc(OC(C)C)c3)C2)cc1Cn1cccn1 (configuration not stated) do in these assays?
FMDV antiviral: inconclusive; HCV inh: 11µM*; HCMV inh: 2

How did Cc1c(C(=O)Nc2ccccc2)cnn1-c1ccccc1 do in these assays?
VACV Venus inh: -11%; Vaccinia mCherry: -22%; FMDV antiviral: 8%; HCV inh: -3%; HCMV inh: 159

Results for CCCCNC(=O)c1cnn2c(C)c(Cc3c(C)cc(C)cc3C)c(C)nc12 ?
VACV Venus inh: inconclusive; Vaccinia mCherry: -15%; FMDV antiviral: 16µM*; HCMV inh: -21

How did CCc1ccc(C(C)NC(=S)NCc2ccc(F)cc2)cc1 (configuration not stated) do in these assays?
VACV Venus inh: -17%; Vaccinia mCherry: inconclusive; FMDV antiviral: 7%; HCV inh: inconclusive; HCMV inh: 29

How did CN(C(=O)c1cnn(-c2ncc3c(n2)-c2ccccc2CCC3)c1C1CC1)C1CCOC1 (configuration not stated) do in these assays?
VACV Venus inh: -17%; Vaccinia mCherry: -18%; FMDV antiviral: 27%

What do the screens show for `Cc1csc2nc(COC(=O)c3cccc(NC(=O)COc4ccccc4Cl)c3)cc(=O)n12`?
VACV Venus inh: -20%; Vaccinia mCherry: inactive; FMDV antiviral: -24%; HCMV inh: -61*

What do the screens show for `O=C(N/N=C/c1ccccc1C(=O)O)c1cc(-c2ccc3c4c(cccc24)CC3)n[nH]1`?
VACV Venus inh: -2%; Vaccinia mCherry: -25%; FMDV antiviral: -7%; HCV inh: -2%; HCMV inh: -61*

What do the screens show for `O=C1NC(c2cccc3ccccc23)Nc2ccc(Cl)cc21` (configuration not stated)?
VACV Venus inh: 11µM*; Vaccinia mCherry: inconclusive; FMDV antiviral: 0%; HCV inh: -24%; HCMV inh: -73*

How did Cc1c(C(=O)N(C)C2CCOC2)cnn1-c1ncc2c(n1)-c1ccccc1CCC2 (configuration not stated) do in these assays?
VACV Venus inh: 7%; Vaccinia mCherry: -8%; FMDV antiviral: 46%

What do the screens show for `CCCC(=O)NCCCCNC(=O)CCC`?
VACV Venus inh: -9%; Vaccinia mCherry: -2%; FMDV antiviral: 3%; HCV inh: 5%; HCMV inh: 0

What do the screens show for `O=C(Nc1ccccc1Cl)Nc1ccccc1Cl`?
VACV Venus inh: -3%; Vaccinia mCherry: -5%; FMDV antiviral: 1%; HCV inh: -29%; HCMV inh: -35

What do the screens show for `COc1ccc(CCN(C)C(=O)CSc2ncnc3sccc23)cc1OC`?
VACV Venus inh: -6%; Vaccinia mCherry: -17%; FMDV antiviral: inconclusive; HCV inh: -10%; HCMV inh: -10

What do the screens show for `Cc1ccc2ccccc2[n+]1CCCS(=O)(=O)[O-]`?
VACV Venus inh: 6%; Vaccinia mCherry: 3%; FMDV antiviral: 22%; HCV inh: 1%; HCMV inh: 12

How did Cc1cccc(NC(=O)c2cc(Cl)ccc2[N+](=O)[O-])c1 do in these assays?
VACV Venus inh: inconclusive; Vaccinia mCherry: 6.3µM*; FMDV antiviral: -10%; HCV inh: -29%; HCMV inh: -83*

What do the screens show for `Cn1c(/C=C/c2ccc(Br)cc2)c([N+](=O)[O-])c(=O)n(C)c1=O`?
VACV Venus inh: inconclusive; Vaccinia mCherry: 13µM*; FMDV antiviral: 16µM*; HCV inh: inconclusive; HCMV inh: -100*

How did COc1cc(CNCCSc2nnnn2C)ccc1OCc1ccc(F)cc1 do in these assays?
VACV Venus inh: -9%; Vaccinia mCherry: 0%; FMDV antiviral: 0%; HCMV inh: -77*

Results for COc1cc2[nH]c(=O)n(CCCC(=O)N(C)Cc3ccccc3)c(=O)c2cc1OC ?
VACV Venus inh: -5%; Vaccinia mCherry: -5%; FMDV antiviral: -15%; HCMV inh: 2

How did O=[N+]([O-])c1cccc(NC(=S)Nc2nc(-c3ccc(Cl)cc3Cl)cs2)c1 do in these assays?
HCMV inh: -87*

How did COCCN(C(=O)COC(=O)/C=C/c1ccc(C(F)(F)F)cc1)c1c(N)n(Cc2ccccc2)c(=O)[nH]c1=O do in these assays?
VACV Venus inh: inconclusive; Vaccinia mCherry: 13µM*; FMDV antiviral: -29%; HCV inh: -4%; HCMV inh: -11

What do the screens show for `Cc1c(Cl)cccc1Nc1n[nH]c(=S)s1`?
VACV Venus inh: -9%; Vaccinia mCherry: -4%; FMDV antiviral: -3%; HCV inh: 20%; HCMV inh: -66*

How did CCCC(=O)Nc1ccc2oc(-c3ccc(OC)c(Br)c3)nc2c1 do in these assays?
FMDV antiviral: 35%; HCV inh: inconclusive; HCMV inh: -11

How did CS(=O)(=O)c1ccc(C(=O)OCC(=O)NC23CC4CC(CC(C4)C2)C3)cc1[N+](=O)[O-] do in these assays?
VACV Venus inh: inconclusive; Vaccinia mCherry: inconclusive; FMDV antiviral: 35µM*; HCV inh: inconclusive; HCMV inh: 35
